According to PubChem BioAssay (NCATS):
Records with an inconclusive call do not appear. A number with no mark means an inactive call. Active and inactive are the calls of the source. The call rests on the fitted dose curve; in most records, active means well fitted curve in the direction sought with a large enough effect; inconclusive means small, poorly fitted or top-dose-only effect, or another doubt; inactive means no such curve, though single readings can be large; an effect the other way counts as inactive or inconclusive.

Columns and labels:
[1] = Viability qHTS for spleen associated tyrosine kinase inhibitor (SYKi) drug resistant MV4-11 cells (AID 1963824); details: SYKi-resistant MV4-11 viability, CellTiter-Glo, 72 h; series mostly up to 45 µM; further: nearly all actives have a fitted effect of over 35% in size; further: potency means the concentration at half of the fitted maximal effect
Outline: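 SYK-inhibitor-resistant MV4-11 AML cells were seeded at 500 per well onto compound and cultured 72 hours (37 °C, 5% CO2). CellTiter-Glo was then added, and after 10 min at room temperature, luminescence gave viability.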

[2] = Quantitative highthroughput screen to assess conditional lethalithy of P12 Ichikawa cells grown in RPMI1640 with untreated serum (RPMI+s) (AID 1963881); details: ATP luminescence, 48 h; Potency: viability; series mostly up to 45.8 µM; further: nearly all actives have a fitted effect of over 35% in size; further: potency means the concentration at half of the fitted maximal effect;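 on Viability: 100% = DMSO wells and 0% = empty wells without cells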
Outline: (§1)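 Each medium arm—HPLM with 10% dialyzed FBS, or RPMI1640 with 5 mM glucose and 10% untreated or dialyzed FBS—was screened against an 11-point, 3-fold compound titration for 48 h at 37 °C, with CellTiter-Glo luminescence as endpoint.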

[3] = Quantitative highthroughput screen to assess conditional lethalithy of SEM cells grown in Human Plasma-Like Medium with dialyzed fetal bovine serum (HPLM+ds) (AID 1963882); details: SEM B-ALL cells in HPLM+ds, CellTiter-Glo viability, 48 h; series mostly up to 45.8 µM; further: nearly all actives have a fitted effect of over 35% in size; further: potency means the concentration at half of the fitted maximal effect
Outline: as §1

[4] = Quantitative highthroughput screen to assess conditional lethalithy of SEM cells grown in RPMI1640 with dialyzed fetal bovine serum (RPMI+ds) (AID 1963884); details: SEM B-ALL cells, RPMI+dialyzed FBS, CellTiter-Glo viability, 48 h; series mostly up to 45.8 µM;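 further: 100% = DMSO control wells and 0% = empty wells without cells; nearly all actives have a fitted effect of over 35% in size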
Outline: as §1

[5] = Cellular viability qHTS for adrenocortical cancer (ACC) cell line SW-13 (AID 1963989); details: SW-13 ACC cells viability, CellTiter-Glo, 48 h; activity (max response): hits give low values; further: nearly all actives have a fitted effect of over 65% in size; further: potency means the concentration at half of the fitted maximal effect;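 on activity (max response): cells grown in serum-free medium with ITS supplement; on the % scale 0 is the no-effect control and ±100 the full control effect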
Outline: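 48 h treatment, SW-13 in ITS/DMEM serum-free; doses up to 46 uM; readout CellTiter-Glo luminescence; curve fit four-parameter logistic.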

[6] = Cellular viability qHTS for adrenocortical cancer (ACC) cell line NCI-H295R (AID 1963990); details: CellTiter-Glo ATP luminescence, 48 h; series mostly up to 46.1 µM; further: nearly all actives have a fitted effect of over 60% in size; further: potency means the concentration at half of the fitted maximal effect
Outline: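 Compound titrations (up to 46 uM final) are applied to NCI-H295R cultures for 48 h at 37C. Viable cell number is estimated by CellTiter-Glo signal, normalised to DMSO and doxorubicin controls.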

[7] = Quantitative highthroughput screen to assess conditional lethalithy of NOMO1 cells grown in RPMI1640 with untreated serum (RPMI+s) (AID 1963876); details: NOMO1 AML cells in RPMI+serum, CellTiter-Glo viability, 48 h; series mostly up to 45.8 µM; further: nearly all actives have a fitted effect of over 35% in size; further: potency means the concentration at half of the fitted maximal effect;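 on Viability: 100% = DMSO wells and 0% = empty wells without cells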
Outline: as §1

[8] = Quantitative highthroughput screen to assess conditional lethalithy of P12 Ichikawa cells grown in Human Plasma-Like Medium with dialyzed fetal bovine serum (HPLM+ds) (AID 1963879); details: ATP luminescence, 48 h; Potency: viability; series mostly up to 45.8 µM; further: nearly all actives have a fitted effect of over 35% in size; further: potency means the concentration at half of the fitted maximal effect
Outline: as §1

[9] = Quantitative highthroughput screen to assess conditional lethalithy of P12 Ichikawa cells grown in RPMI1640 with dialyzed fetal bovine serum (RPMI+ds) (AID 1963880); details: ATP luminescence, 48 h; Potency: P12-Ichikawa viability; series mostly up to 45.8 µM; further: nearly all actives have a fitted effect of over 35% in size; further: potency means the concentration at half of the fitted maximal effect;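 on Viability: 100% = DMSO wells and 0% = empty wells on each plate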
Outline: as §1

[10] = Quantitative highthroughput screen to assess conditional lethalithy of SEM cells grown in RPMI1640 with unreated serum (RPMI+s) (AID 1963883); details: SEM B-ALL cells, CellTiter-Glo viability, 48 h; series mostly up to 45.8 µM; further: nearly all actives have a fitted effect of over 35% in size; further: potency means the concentration at half of the fitted maximal effect;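 on Viability: 100% = DMSO wells and 0% = empty wells without cells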
Outline: as §1

[11] = Quantitative highthroughput screen to assess conditional lethalithy of NOMO1 cells grown in RPMI1640 with dialyzed fetal bovine serum (RPMI+ds) (AID 1963877); details: NOMO1 in RPMI+dialyzed FBS viability, ATP luminescence, 48 h; series mostly up to 45.8 µM;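 further: 100% = DMSO control wells and 0% = empty wells; nearly all actives have a fitted effect of over 30% in size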
Outline: as §1

[12] = Quantitative highthroughput screen to assess conditional lethalithy of NOMO1 cells grown in Human Plasma-Like Medium with dialyzed fetal bovine serum (HPLM+ds) (AID 1963878); details: NOMO1 AML cells in HPLM+ds, CellTiter-Glo viability, 48 h; series mostly up to 45.8 µM
Outline: as §1

Question: For `COc1cc2c(cc1O)C1(C)CCC(O)C(C)(C)C1CC2=O` (stereo unspecified), which Potency [1] is on record?
Answer: inactive

Question: For `C/C=C(\C)C(=O)O[C@@H]1[C@@H](C)[C@]2(O)C3C=C(C)C(=O)[C@@]3(O)CC(CO)=C[C@H]2C2C(C)(C)[C@@]21OC(=O)C(C)CC` (stereo partly specified), which Potency [1] is on record?
Answer: 0.0045 µM (active)

Question: With `CC(=O)O[C@H]1CC[C@H]2[C@@H]3CC[C@H]4CC(=O)C=C(C)[C@]4(C)[C@H]3CC[C@]12C` as the molecule, how does the Potency [1] read?
Answer: 11.6 µM (active)

Question: For `COC1(C[S@@](=O)c2ccccc2)CCN(CCc2c[nH]c3ccc(F)cc23)CC1`, which Potency [1] is on record?
Answer: 20.6 µM (active)

Question: With `Cc1cc(C(=O)CN2CCCC2)c(C)n1-c1ccc(F)cc1` as the molecule, how does the Potency [1] read?
Answer: 16.4 µM (active)

Question: Which Potency [1] does the source give for `CCOC(=O)Nc1ccc(NCc2ccc(F)cc2)cc1N` here?
Answer: 18.6 µM (active)

Question: What about the Potency [2] of the same molecule?
Answer: inactive

Question: And the Potency [3]?
Answer: inactive

Question: What about the Potency [4] of the same molecule?
Answer: inactive

Question: And the activity (max response) [5]?
Answer: -1.78%

Question: What about the Potency [6] of the same molecule?
Answer: inactive

Question: With `CCc1c(C(=O)C(N)=O)c2c(OCC(=O)OC)cccc2n1Cc1ccccc1` as the molecule, how does the Potency [1] read?
Answer: 2.31 µM (active)

Question: With `Clc1cccc(SC2CCNCC2)n1` as the molecule, how does the Potency [1] read?
Answer: inactive

Question: What about the activity (max response) [5] of the same molecule?
Answer: 3.75%

Question: With `O=C1CN=C(c2cccc(Br)c2)c2oc3ccccc3c2N1` as the molecule, how does the Potency [1] read?
Answer: 7.31 µM (active)

Question: For `C/C=C1/CN2CC[C@]34C(=Nc5ccccc53)[C@@H]2C[C@@H]1[C@H]4C(=O)OC`, which Potency [1] is on record?
Answer: 2.27 µM (active)

Question: For `CC1=C(O)C(=O)C=C2C1=CC=C1[C@@]2(C)CC[C@@]2(C)[C@@H]3C[C@](C)(C(=O)O)CC[C@]3(C)CC[C@]12C`, which Potency [1] is on record?
Answer: 0.468 µM (active)

Question: And the Potency [7]?
Answer: 3.72 µM (active)

Question: And the Potency [8]?
Answer: 5.9 µM (active)

Question: What about the Potency [9] of the same molecule?
Answer: 2.64 µM (active)

Question: And the Potency [3]?
Answer: 2.64 µM (active)

Question: What about the Potency [5] of the same molecule?
Answer: 4.47 µM (active)

Question: What about the Potency [6] of the same molecule?
Answer: 6.31 µM (active)

Question: With `O=S(=O)(F)Cc1ccccc1` as the molecule, how does the Potency [1] read?
Answer: inactive

Question: And the Potency [7]?
Answer: inactive

Question: And the Potency [8]?
Answer: inactive

Question: And the Potency [2]?
Answer: inactive

Question: And the Potency [4]?
Answer: inactive

Question: What about the activity (max response) [5] of the same molecule?
Answer: 2.11%

Question: And the Potency [6]?
Answer: inactive

Question: For `C=CC(=O)NCNC(=O)C=C`, which Potency [1] is on record?
Answer: inactive

Question: And the activity (max response) [5]?
Answer: -0.888%

Question: With `CCOC(=O)Nc1ccc(NCc2c(C)cc(C)cc2C)cc1N` as the molecule, how does the Potency [1] read?
Answer: 9.2 µM (active)

Question: With `CC(=O)C1CCC2C3CCC4C[C@@H](O)CCC4(C)C3CCC12C` (stereo partly specified) as the molecule, how does the Potency [1] read?
Answer: 14.6 µM (active)

Question: What does the source list for `O=S(=O)(CC1CS1)c1ccc(Oc2ccccc2)cc1` (stereo unspecified)?
Answer: Potency [1]: 10.5 µM (active); Potency [10]: 20.9 µM (active); activity (max response) [5]: -6.36%

Question: Which results are given for `C[C@]12CC[C@H]3[C@@H](CC[C@@]45O[C@H]4C(O)=C(C#N)C[C@]35C)[C@H]1CC[C@H]2O`?
Answer: Potency [1]: 11.9 µM (active); Potency [10]: 18.7 µM (active)

Question: For `C#CCO[C@H]1CN2CCC1CC2`, which Potency [1] is on record?
Answer: inactive

Question: Which Potency [1] does the source give for `CCCCCC[C@H]1C(=O)O[C@H](C)[C@H](NC(=O)c2cccc(NC=O)c2O)C(=O)O[C@@H](C)[C@@H]1OC(=O)CC(C)C` here?
Answer: 0.105 µM (active)

Question: And the Potency [7]?
Answer: inactive

Question: And the Potency [8]?
Answer: 1.66 µM (active)

Question: For `CC(C)[C@H]1C(=O)N[C@H](CO)Cc2c[nH]c3cccc(c23)N1C`, which Potency [1] is on record?
Answer: 0.288 µM (active)

Question: And the Potency [8]?
Answer: inactive

Question: And the Potency [2]?
Answer: 372 nM (active)

Question: And the Potency [4]?
Answer: inactive

Question: What about the activity (max response) [5] of the same molecule?
Answer: -2.75%

Question: And the Potency [6]?
Answer: inactive

Question: Which Potency [1] does the source give for `COc1ccc(C23CCC(=O)C=C2N(C)CC3)cc1OC` (stereo unspecified) here?
Answer: 3.66 µM (active)

Question: With `Clc1ccccc1C(c1ccccc1)(c1ccccc1)n1cccn1` as the molecule, how does the Potency [1] read?
Answer: 16.6 µM (active)

Question: What about the Potency [7] of the same molecule?
Answer: inactive

Question: And the Potency [11]?
Answer: inactive

Question: What about the Potency [12] of the same molecule?
Answer: inactive

Question: And the Potency [2]?
Answer: inactive

Question: And the Potency [3]?
Answer: inactive

Question: And the Potency [10]?
Answer: inactive

Question: And the activity (max response) [5]?
Answer: -15.1%

Question: What about the Potency [6] of the same molecule?
Answer: inactive

Question: Which Potency [1] does the source give for `Oc1ccc2c(c1)C13CCCC[C@H]1[C@@H](C2)N(CC1CCC1)CC3` here?
Answer: 10.3 µM (active)

Question: For `C#CC1(O)CCC2C3CCC4=CC(=O)CCC4(C)C3CCC21C` (stereo unspecified), which Potency [1] is on record?
Answer: 11.8 µM (active)

Question: And the Potency [8]?
Answer: inactive

Question: What about the Potency [9] of the same molecule?
Answer: inactive

Question: And the Potency [2]?
Answer: inactive

Question: And the Potency [3]?
Answer: inactive

Question: What about the Potency [10] of the same molecule?
Answer: inactive

Question: And the activity (max response) [5]?
Answer: 9.7%

Question: What about the Potency [6] of the same molecule?
Answer: inactive

Question: Which results are given for `CC(=O)c1c(O)c(C)c(O)c(Cc2c(O)c3c(c(C(=O)/C=C/c4ccccc4)c2O)OC(C)(C)C=C3)c1O`?
Answer: Potency [1]: 25.9 µM (active); activity (max response) [5]: -2.92%; Potency [6]: inactive

Question: What does the source list for `CC[n+]1c(-c2ccccc2)c2cc(N)ccc2c2ccc(N)cc21`?
Answer: Potency [1]: 4.22 µM (active); Potency [5]: 5.17 µM (active)

Question: What does the source list for `C[C@]12CC[C@H]3[C@@H](CCC4=CC(=O)CC[C@@]43C)[C@@H]1CC[C@@H]2C(=O)O`?
Answer: Potency [1]: inactive; activity (max response) [5]: 11.4%; Potency [6]: inactive

Question: With `CCCCCCCCCCCCCCCC[N+](C)(C)C` as the molecule, how does the Potency [1] read?
Answer: 1.19 µM (active)

Question: What about the Potency [5] of the same molecule?
Answer: 7.31 µM (active)

Question: What about the Potency [6] of the same molecule?
Answer: 8.2 µM (active)

Question: What does the source list for `Cc1cc(O)ccc1Cl`?
Answer: Potency [1]: inactive; activity (max response) [5]: 10.8%; Potency [6]: inactive

Question: Which results are given for `CC(C)NCC(O)c1ccccc1Cl` (stereo unspecified)?
Answer: Potency [1]: inactive; activity (max response) [5]: 5.55%; Potency [6]: inactive

Question: Which results are given for `CCCCOC(=O)c1ccccc1C(=O)OCc1ccccc1`?
Answer: Potency [1]: 17.2 µM (active); activity (max response) [5]: 0.138%; Potency [6]: inactive

Question: Which results are given for `c1ccc2nc(N3CCNCC3)ccc2c1`?
Answer: Potency [1]: inactive; activity (max response) [5]: -8.05%; Potency [6]: inactive
